Compound activity as filed in PubChem BioAssay.
3T3 cytotox – cytotoxic compounds in NIH 3T3 cells; NIH 3T3 viability, CellTiter-Glo ATP luminescence, 48-72 h; Potency, µM (titrated, usually from 96.7 µM), most hits filed as inhibitors; 94,000 tested, 4.3% active; also: nearly all actives have a fitted effect of over 55% in size
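Cells were seeded at 400 per well, treated with pin-transferred compound, and kept 48 or 72 hr at 37 °C before CellTiter-Glo addition and luminescence imaging of cellular ATP.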
HEK cytotox – cytotoxic compounds in HEK 293 cells; HEK 293 viability, ATP luminescence (CellTiter-Glo), 48-72 h; Potency, µM (series often up to 115 µM), actives largely listed as inhibitors; 94,000 tested, 6.6% active; AID 1345083; also: nearly all actives have a fitted effect of over 60% in size
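qHTS cytotoxicity; HEK 293, 250 cells/well; compound pinned; 48 or 72 hr, 37 degree Celsius, 5% CO2, 95% humidity; CellTiter-Glo, 10 min RT; luminescence (ATP).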
hNpr1 antagonist – human Npr1 receptor antagonism. HEK293 hNpr1 GloSensor cGMP, ANP-stimulated luminescence. Potency, µM (series often up to 46.3 µM), hits mostly inhibitors. 76,000 tested, 1.6% active. AID 1347048; calls by dose curve; also: nearly all actives have a fitted effect of over 60% in size
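HEK293 cells stably expressing human Npr1 and cGMP GloSensor pGS-40F, loaded 2 h with 2% GloSensor reagent, given compound 30 min at room temperature. Luminescence read before and 20 min after 0.1 nM hNppA.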
FLuc inh-1 – blocks purified firefly luciferase enzyme activity | P08659 | purified P. pyralis luciferase, luminescence, biochemical | Potency, µM (highest dose often 115 µM), usual class: inhibitors | 76,000 tested, 2.5% active | AID 1347043; also: nearly all actives have a fitted effect of over 65% in size
Target sequence (P08659 whole entry, looked up): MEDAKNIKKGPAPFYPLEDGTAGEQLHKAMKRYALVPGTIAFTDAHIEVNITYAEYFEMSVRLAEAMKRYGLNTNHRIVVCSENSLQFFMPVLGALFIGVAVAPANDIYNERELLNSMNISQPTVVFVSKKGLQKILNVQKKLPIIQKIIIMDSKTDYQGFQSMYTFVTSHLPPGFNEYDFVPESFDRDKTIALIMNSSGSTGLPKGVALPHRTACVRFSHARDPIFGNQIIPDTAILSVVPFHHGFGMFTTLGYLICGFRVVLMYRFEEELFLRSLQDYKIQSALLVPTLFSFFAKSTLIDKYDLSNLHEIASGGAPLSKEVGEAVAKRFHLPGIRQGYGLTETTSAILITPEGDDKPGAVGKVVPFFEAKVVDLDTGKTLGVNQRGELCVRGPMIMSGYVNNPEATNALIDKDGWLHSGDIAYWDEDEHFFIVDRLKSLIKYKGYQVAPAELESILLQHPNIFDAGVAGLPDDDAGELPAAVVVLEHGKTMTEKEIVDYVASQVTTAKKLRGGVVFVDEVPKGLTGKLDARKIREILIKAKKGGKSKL
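FLuc 10nM, D-luciferin 10uM, ATP 10uM, Mg acetate 10mM, Tris acetate pH 7.5, Tween/BSA; cpd qHTS; enzyme added last; CCD luminescence.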
FLuc SDR no ATP – firefly luciferase binding stabilization, ATP absent; Purified FLuc-C-HiBiT, Nano-Glo HiBiT luminescence, no ATP; AID 1963318; 1,300 tested, 7.8% active; shares compounds with FLuc inh-1; Potency, µM (series often up to 32.7 µM), most hits filed as activators; also: nearly all actives have a fitted effect of over 55% in size
FLuc SDR ATP – firefly luciferase binding stabilization, ATP added; shares compounds with FLuc inh-1; purified FLuc-C-HiBiT + ATP, HiBiT complementation luminescence; Potency, µM (highest dose often 32.7 µM), actives largely listed as activators; 1,300 tested, 8.7% active; AID 1963319;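 also: signal reports ligand binding via conformational change of the enzyme rather than luciferase catalysis; nearly all actives have a fitted effect of over 55% in size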
FLuc inh-2 – inhibitors of firefly luciferase enzymatic activity; shares compounds with FLuc inh-1; purified FLuc-C-HiBiT enzyme, luciferin luminescence; Potency, µM (series often up to 32.7 µM), most hits filed as inhibitors; 1,300 tested, 42% active; AID 1963320; also: nearly all actives have a fitted effect of over 70% in size
Hits are given with their value; . = inactive; ? = inconclusive; / = no result shown; [ ] = another dose, or the depositor's remark. Rows were chosen to be rich in hits. Some 11% of all compounds tested hit in one or more screens of this group. Unless noted, calls follow the shape of the dose curve; as a rule, active = well fitted curve in the direction sought with a large enough effect; inconclusive = small, poorly fitted or top-dose-only effect, or another doubt; inactive = no such curve, though single readings can be large; an effect the other way counts as inactive or inconclusive.

SMILES | 3T3 cytotox | HEK cytotox | hNpr1 antagonist | FLuc inh-1 | FLuc SDR no ATP | FLuc SDR ATP | FLuc inh-2
CN1CC(=O)N(c2ccccc2F)Cc2c(NCc3cccc(C(F)(F)F)c3)ncnc21 | ? | ? | . | . | / | / | /
O=C([C@H]1CCCN1C(=O)C1CCCC1)N1CCC(N2CCOC2=O)CC1 | . | . | / | / | / | / | /
COc1ccccc1CN1CCc2nc(C(=O)Nc3ccccc3)oc2CC1 | ? | ? | ? | 4.47µM | . | . | ?
COc1ccc(C(=O)N2CCCN(CCn3nc4n(c3=O)CCCC4)CC2)cc1 | . | . | / | / | / | / | /
CN(Cc1ccccc1)Cc1cn([C@H]2CO[C@H]3[C@@H]2OC[C@@H]3NS(=O)(=O)c2cccs2)nn1 | ? | ? | . | . | / | / | /
CCn1ncc(N2CCCC(CC(=O)NCc3ccccc3)C2)cc1=O (stereo not drawn) | . | ? | . | . | / | / | /
Cn1ncc2c(C(=O)Nc3ccccc3Cl)cc(-c3ccccc3F)nc21 | . | . | / | / | / | / | /
O=C(Nc1ccccc1)c1nc2c(o1)CCN(CC1CC1)CC2 | . | ? | . | 2.24µM | . | . | ?
Cc1cn2c(=O)cc(COC(=O)c3ccccc3F)nc2s1 | / | / | / | / | . | ? | ?
Cc1ccc(C2=CC(c3ccccc3C)n3c(nc4ccccc43)N2)cc1 (stereo not drawn) | / | / | / | / | ? | ? | 4.4µM
O=C1NC(=NC2CCCC2)C2(CCN(Cc3ccccc3)C2)N1c1cccnc1 (stereo not drawn) | ? | . | / | / | / | / | /
Cc1ccc(-n2ncc3c(N(C)C)ncnc32)cc1Cl | / | / | / | / | ? | ? | 2.2µM
O=C(O)C1CN(Cc2ccc(-c3nc4cc(Cc5ccccc5F)ccc4s3)c(F)c2)C1 | / | / | / | / | .[5.62 µM] | .[5.62 µM] | .[5.62 µM]
O=C(NCCc1cccs1)c1cccc2c1CCN2C(=O)Nc1ccc(F)cc1 | ? | ? | ? | 1.26µM | . | 1.4µM | 0.785µM
COc1cccc(CN2CCNc3cc(Nc4cccnc4)ncc3C2)c1 | ? | ? | . | 11µM | . | . | ?
CCOc1ccc(-c2ccnc(N3CCNC(C)C3)n2)cc1C(=O)O (stereo not drawn) | . | . | . | . | / | / | /
COc1ccc(C(=O)N[C@@H]2CN(C(=O)Nc3ccc(OC(F)(F)F)cc3)CCC[C@H]2O)cc1 | 44.7µM | 39.8µM | ? | 8.91µM | . | . | ?
COc1ccc(NC(=O)c2cc3c(=O)[nH]c(C)cn3n2)cc1OC | . | ? | . | 7.08µM | ? | ? | 9.89µM
Cc1ccc(-n2nc(C)c([C@@H]3C=C[C@@H](NC(=O)Nc4ccc(Cl)cc4)C3)c2C)cc1Cl | 28.2µM | 15.8µM | ? | 10µM | . | . | ?
O=C(Nc1ccc2c(c1)OCO2)c1cccc2c1CCN2C(=O)Nc1ccc(F)cc1 | . | ? | 7.08µM | 0.708µM | . | 0.248µM | 0.197µM
O=C(c1ccccc1F)N1CCC(C(=O)N2CCC(c3nc4ccncc4[nH]3)C2)CC1 (stereo not drawn) | . | . | / | / | / | / | /
CN(C)c1cccc(C(=O)NC2CCN(c3cc(-c4ccccc4)[nH]n3)C2)c1 (stereo not drawn) | ? | ? | . | 7.08µM | . | 7.85µM | 7µM
COc1ccc2c(c1)CN(CC1CC1)C(=O)CCN2C[C@@H](O)COCc1ccccc1 | ? | . | / | / | / | / | /
Cc1ccc(-c2cnc([C@@H]3COCCN3Cc3ccncc3)[nH]2)cc1 | . | . | . | . | / | / | /
O=C1CC2(CCN(Cc3ccc(F)cc3)CC2)Oc2ccccc2N1 | . | ? | . | . | / | / | /
O=C(NC1CCN(c2cc(N3CCOCC3)cnn2)C1)C1CCCC1 (stereo not drawn) | . | . | / | / | / | / | /
CC(C)NC(=O)c1cc(-c2ccc(F)cc2)cn1C | . | . | . | . | / | / | /
O=C(NC1CCCC1)N1CCC(C(=O)N2CCC(N3Cc4ccccc4C3=O)CC2)CC1 | . | . | / | / | / | / | /
